Legend:
Assay in all cases: protein binding microarray; high values mean tight binding
Conditions in all cases: dsDNA, one strand shown
RELARELA (p65 homodimer) = RELARELA (p65 homodimer) (Homo sapiens, UniProt Q04206 1-307)
p50p50 homodimer = p50p50 homodimer (Homo sapiens, UniProt P19838 7-356)
p52p52 homodimer = target: T1, p52p52 homodimer (Homo sapiens, UniProt Q00653 4-332)
T1 sequence: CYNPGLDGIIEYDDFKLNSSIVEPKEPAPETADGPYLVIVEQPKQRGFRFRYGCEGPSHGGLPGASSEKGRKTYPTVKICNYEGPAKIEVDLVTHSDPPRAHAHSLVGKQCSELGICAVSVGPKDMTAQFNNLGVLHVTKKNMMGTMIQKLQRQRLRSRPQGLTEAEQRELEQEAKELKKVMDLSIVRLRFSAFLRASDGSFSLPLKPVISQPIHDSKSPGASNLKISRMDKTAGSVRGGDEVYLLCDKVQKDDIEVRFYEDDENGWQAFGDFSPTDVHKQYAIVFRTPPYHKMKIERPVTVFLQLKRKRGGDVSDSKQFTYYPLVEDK

[1] = target: RELA (p65) subunit of heterodimer;p50 subunit (Homo sapiens;Homo sapiens, UniProt Q04206;P19838 1-307;7-356)
RELA (p65) subunit of heterodimer;p50 subunit, sequence (Q04206 1-307, chain 1 of 2): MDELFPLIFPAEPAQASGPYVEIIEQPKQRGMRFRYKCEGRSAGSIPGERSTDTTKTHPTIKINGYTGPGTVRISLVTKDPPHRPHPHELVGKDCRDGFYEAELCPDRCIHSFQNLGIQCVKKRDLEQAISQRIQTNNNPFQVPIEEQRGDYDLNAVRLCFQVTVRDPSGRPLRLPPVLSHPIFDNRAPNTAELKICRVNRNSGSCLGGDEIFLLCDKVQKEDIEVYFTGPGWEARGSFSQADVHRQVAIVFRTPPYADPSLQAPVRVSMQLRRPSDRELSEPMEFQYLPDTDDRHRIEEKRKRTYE
RELA (p65) subunit of heterodimer;p50 subunit, sequence (P19838 7-356, chain 2 of 2): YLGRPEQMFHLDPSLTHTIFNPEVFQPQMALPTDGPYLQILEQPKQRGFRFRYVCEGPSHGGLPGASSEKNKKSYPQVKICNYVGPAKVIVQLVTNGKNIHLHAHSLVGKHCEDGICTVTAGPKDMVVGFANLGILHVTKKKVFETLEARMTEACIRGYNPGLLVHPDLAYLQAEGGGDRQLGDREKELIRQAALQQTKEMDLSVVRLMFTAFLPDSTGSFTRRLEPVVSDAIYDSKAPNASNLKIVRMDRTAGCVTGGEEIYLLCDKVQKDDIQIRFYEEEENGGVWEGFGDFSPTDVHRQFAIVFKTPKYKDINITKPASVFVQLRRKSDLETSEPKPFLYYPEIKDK

[2] = target: RELA (p65) subunit of heterodimer;p52 subunit (Homo sapiens;Homo sapiens, UniProt Q04206;Q00653 1-307;4-332)
RELB subunit;p50 subunit = RELB subunit;p50 subunit (Homo sapiens;Homo sapiens, UniProt Q01201;P19838 120-401;7-356)
RELB subunit;p52 subunit = target: T2, RELB subunit;p52 subunit (Homo sapiens;Homo sapiens, UniProt Q01201;Q00653 120-401;4-332)
T2 sequence 1: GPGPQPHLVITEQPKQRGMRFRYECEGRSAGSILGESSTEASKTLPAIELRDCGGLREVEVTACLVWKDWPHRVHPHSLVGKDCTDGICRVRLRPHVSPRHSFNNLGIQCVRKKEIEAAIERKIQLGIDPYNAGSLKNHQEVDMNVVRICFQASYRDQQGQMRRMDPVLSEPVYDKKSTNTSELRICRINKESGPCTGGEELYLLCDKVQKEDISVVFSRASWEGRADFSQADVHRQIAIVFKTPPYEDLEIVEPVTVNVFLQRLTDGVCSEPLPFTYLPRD
T2 sequence 2: T1 sequence

[3] = target: C-Rel subunit;p50 subunit (Homo sapiens;Homo sapiens, UniProt Q04864;P19838 1-285;7-356)
[4] = target: T3, C-Rel subunit;p52 subunit (Homo sapiens;Homo sapiens, UniProt Q04864;Q00653 1-285;4-332)
T3 sequence 1: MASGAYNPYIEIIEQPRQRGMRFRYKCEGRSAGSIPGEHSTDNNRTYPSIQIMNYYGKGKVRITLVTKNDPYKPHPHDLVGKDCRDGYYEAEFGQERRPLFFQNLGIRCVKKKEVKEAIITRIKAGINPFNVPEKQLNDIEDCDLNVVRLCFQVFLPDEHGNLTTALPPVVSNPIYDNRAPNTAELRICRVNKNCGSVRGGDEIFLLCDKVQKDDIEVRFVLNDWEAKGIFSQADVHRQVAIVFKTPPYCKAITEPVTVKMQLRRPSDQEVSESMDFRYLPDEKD
T3 sequence 2: T1 sequence

p50p50 homodimer, sequence (P19838 7-356): as the sequence (P19838 7-356, chain 2 of 2) above
RELARELA (p65 homodimer), sequence (Q04206 1-307): as the sequence (Q04206 1-307, chain 1 of 2) above

| Sequence | binding signal (RELARELA (p65 homodimer)) | binding signal (p50p50 homodimer) | binding signal (p52p52 homodimer) | binding signal [1] | binding signal [2] | binding signal (RELB subunit;p50 subunit) | binding signal (RELB subunit;p52 subunit) | binding signal [3] | binding signal [4] |
| --- | --- | --- | --- | --- | --- | --- | --- | --- | --- |
| AAGTAAGTCCC | 0.51 z-score | 1.02 z-score | 0.587 z-score | 0.837 z-score | 0.459 z-score | 1.1 z-score | 0.647 z-score | 0.768 z-score | 0.419 z-score |
| AGGTGTGCCCT | -0.542 z-score | -1.63 z-score | -0.541 z-score | -0.712 z-score | -0.661 z-score | -0.956 z-score | -0.903 z-score | -0.883 z-score | -0.535 z-score |
| CAGAGATTCCT | 0.143 z-score | -1.43 z-score | -0.492 z-score | -0.806 z-score | -0.992 z-score | -1.16 z-score | -1 z-score | -0.64 z-score | -0.606 z-score |
| GAGGTTATCCT | -0.457 z-score | -0.539 z-score | -0.329 z-score | -0.899 z-score | -0.657 z-score | -0.734 z-score | -0.759 z-score | -1.3 z-score | -0.681 z-score |
| GAAAAAACCCC | 2.27 z-score | 1.19 z-score | 2.74 z-score | 1.93 z-score | 2.2 z-score | 2.14 z-score | 2.12 z-score | 1.45 z-score | 2.18 z-score |
| CAGGAGGTCCT | 0.426 z-score | -1.52 z-score | -0.389 z-score | -0.781 z-score | -0.822 z-score | -0.523 z-score | -0.466 z-score | -0.953 z-score | -0.415 z-score |
| AGAGGCGTCCC | -0.0545 z-score | -0.0189 z-score | 0.07 z-score | -0.193 z-score | -0.01 z-score | 0.139 z-score | 0.267 z-score | -0.234 z-score | -0.17 z-score |
| AGGTACATCCT | -0.603 z-score | -0.00392 z-score | 0.047 z-score | -0.495 z-score | -0.249 z-score | -0.147 z-score | -0.293 z-score | -0.674 z-score | -0.415 z-score |
| AAGTTTCTCCC | 0.793 z-score | 0.601 z-score | 0.198 z-score | 0.383 z-score | 0.17 z-score | 0.576 z-score | 0.357 z-score | 0.423 z-score | 0.189 z-score |
| CGATTAACCCT | -0.485 z-score | -0.551 z-score | -0.421 z-score | -0.497 z-score | -0.556 z-score | -0.691 z-score | -0.624 z-score | -0.83 z-score | -0.644 z-score |
| AAGGTACTCCC | -0.19 z-score | 0.76 z-score | 0.735 z-score | 0.376 z-score | 0.386 z-score | 0.54 z-score | 0.302 z-score | 0.206 z-score | 0.449 z-score |
| CAGTTACCCCC | 0.379 z-score | 1.11 z-score | 0.638 z-score | 0.953 z-score | 0.838 z-score | 1.01 z-score | 1.4 z-score | 1.01 z-score | 0.788 z-score |
| GGGGGCGCCCT | 0.992 z-score | 0.922 z-score | 1.68 z-score | 1.43 z-score | 1.58 z-score | 1.12 z-score | 1.33 z-score | 0.776 z-score | 1.34 z-score |
| CAAGTGGCCCT | -1.09 z-score | -1.71 z-score | -0.67 z-score | -0.961 z-score | -0.801 z-score | -0.596 z-score | -0.32 z-score | -1.14 z-score | -0.793 z-score |
| CAGAGCACCCT | -0.924 z-score | -0.392 z-score | -0.306 z-score | -0.624 z-score | -0.75 z-score | -0.474 z-score | -0.444 z-score | -1.15 z-score | -0.736 z-score |
| AAGAACCCCCT | -0.175 z-score | 1.5 z-score | 1.86 z-score | 2.09 z-score | 1.57 z-score | 2.18 z-score | 2.07 z-score | 1.44 z-score | 1.48 z-score |
| AAAGTCATCCC | -0.416 z-score | -0.925 z-score | -0.412 z-score | -1.01 z-score | -0.716 z-score | -0.587 z-score | -0.628 z-score | -0.836 z-score | -0.699 z-score |
| GGGAGTGTCCT | 0.931 z-score | -0.152 z-score | 0.385 z-score | 0.0362 z-score | 0.309 z-score | -0.212 z-score | 0.00999 z-score | -0.0276 z-score | 0.382 z-score |
| AGGTTGCTCCC | -0.396 z-score | -0.987 z-score | -0.528 z-score | -0.584 z-score | -0.648 z-score | -0.569 z-score | -0.67 z-score | -0.696 z-score | -0.587 z-score |
| CAATGCACCCT | -0.473 z-score | -0.555 z-score | -0.333 z-score | -0.616 z-score | -0.779 z-score | -0.601 z-score | -0.639 z-score | -1 z-score | -0.653 z-score |
| AGGAGAACCCT | -0.567 z-score | -0.719 z-score | -0.426 z-score | -0.838 z-score | -0.729 z-score | -0.652 z-score | -0.634 z-score | -0.871 z-score | -0.624 z-score |
| GGAGTCCTCCC | -0.114 z-score | -0.916 z-score | -0.266 z-score | -0.571 z-score | -0.463 z-score | -0.55 z-score | -0.535 z-score | -0.207 z-score | -0.576 z-score |
| GGAAAGTTCCC | 2.6 z-score | 0.736 z-score | 0.736 z-score | 1.29 z-score | 1.02 z-score | 0.762 z-score | 0.686 z-score | 0.966 z-score | 0.929 z-score |
| CGAAGATCCCC | -0.0141 z-score | 0.983 z-score | 1.06 z-score | 1.41 z-score | 1.15 z-score | 1.5 z-score | 1.11 z-score | 1.04 z-score | 1.05 z-score |
| CAGGTGTTCCC | 0.518 z-score | 0.0166 z-score | 0.0698 z-score | -0.00537 z-score | 0.153 z-score | -0.0984 z-score | -0.0353 z-score | 0.188 z-score | 0.359 z-score |
| GAAAATATCCT | -0.0981 z-score | -1.17 z-score | -0.53 z-score | -0.742 z-score | -0.608 z-score | -1.05 z-score | -0.797 z-score | -0.995 z-score | -0.675 z-score |
| AGATTGGTCCT | -0.38 z-score | -1.15 z-score | -0.549 z-score | -1.18 z-score | -0.788 z-score | -0.729 z-score | -0.656 z-score | -1.35 z-score | -0.852 z-score |
| AGGTTACCCCT | -0.124 z-score | 0.813 z-score | 0.514 z-score | 0.468 z-score | 0.804 z-score | 0.84 z-score | 1.36 z-score | 0.567 z-score | 0.609 z-score |
| AAAAGCGTCCC | 0.0306 z-score | 0.282 z-score | 0.41 z-score | 0.21 z-score | 0.286 z-score | 0.48 z-score | 0.821 z-score | 0.207 z-score | 0.0784 z-score |
| GAAAAGGCCCC | -0.413 z-score | 0.523 z-score | 0.108 z-score | 0.289 z-score | 0.416 z-score | 0.151 z-score | 0.246 z-score | -0.101 z-score | 0.313 z-score |

— PMC3218832
